Experiments:
[1] = test system: ACVR1B
[2] = test system: ACVR1
[3] = test system: ACVRL1
[4] = test system: AURKB
[5] = test system: T1, YSK1; conditions: Compound Concentration (nM):1000
T1 construct: gene STK25

[6] = test system: T2, YSK4; conditions: Compound Concentration (nM):1000
T2 construct: gene MAP3K19

[7] = test system: ZAK; conditions: Compound Concentration (nM):1000
[8] = test system: ZAP70; conditions: Compound Concentration (nM):1000
[9] = test system: T3, p38-alpha; conditions: Compound Concentration (nM):1000
T3 construct: gene MAPK14

[10] = test system: T4, p38-beta; conditions: Compound Concentration (nM):1000
T4 construct: gene MAPK11

[11] = test system: T5, p38-delta; conditions: Compound Concentration (nM):1000
T5 construct: gene MAPK13

[12] = test system: T6, p38-gamma; conditions: Compound Concentration (nM):1000
T6 construct: gene MAPK12

[13] = test system: AURKA
[14] = test system: ATR
[15] = test system: ABL1
[16] = test system: ACK1
[17] = test system: AKT1
[18] = test system: AKT2
[19] = test system: ALK
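Throughout, for Percent Control: KINOMEscan scanMAX binding as percent activity remaining versus control; lower means stronger binding.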

Which results are given for `COc1cc(-c2cncc(-c3cnn(C4CCNCC4)c3)c2)cc(OC)c1OC` [K05908]?
Kinases covered [1]: ACVR1B; Kinases covered [2]: ACVR1; Kinases covered [3]: ACVRL1

`Cn1ccc2ncnc(Oc3ccc(Nc4nc5ccccc5[nH]4)cc3)c21` [TPKI-72] was tested. Which Kinases covered [4] did it give?
The Kinases covered was “AURKB”.

`Cl.O=C(O[C@H]1CN[C@H](C#Cc2cc3ncnc(Nc4ccc5c(cnn5Cc5ccccc5)c4)c3s2)C1)N1CCOCC1` [GSK200398A] was tested. Which “Percent Control” value [5] did it give?
The value was 79%.

And the “Percent Control” value [6]?
The value was 83%.

What about the “Percent Control” value [7] of the same compound?
The value was 82%.

What about the “Percent Control” value [8] of the same compound?
The value was 89%.

And the “Percent Control” value [9]?
The value was 100%.

And the “Percent Control” value [10]?
The value was 100%.

What about the “Percent Control” value [11] of the same compound?
Its value is 100%.

And the “Percent Control” value [12]?
Its value is 100%.

`Cc1cccc(-c2nc(Nc3ccncc3)c3ccccc3n2)n1` [GW855857] was tested. Which Kinases covered [1] did it give?
The Kinases covered was “ACVR1B”.

Which results are given for `COc1ccccc1-c1cc(/C=C2\C(=O)Nc3ncc(Br)cc32)cc(Br)c1O` [GW442130X]?
Percent Control [5]: 99%; Percent Control [6]: 98%; Percent Control [7]: 100%; Percent Control [8]: 100%; Percent Control [9]: 100%; Percent Control [10]: 92%; Percent Control [11]: 67%; Percent Control [12]: 57%; Kinases covered [13]: AURKA

`CS(=O)(=O)c1ccc(-c2cnc(N)c(C(=O)Nc3ccccc3)n2)cc1` [VE-821] was tested. Which Kinases covered [14] did it give?
Its Kinases covered is “ATR”.

Which Kinases covered [15] does the source give for `O=C(NCCO)c1cccc(-c2cc(Nc3ccc(OC(F)(F)F)cc3)ncn2)c1` [GNF-5] here?
Its Kinases covered is “ABL1”.

`CN(C)c1cc2c(Nc3ccc4c(cnn4Cc4ccccc4)c3)ncnc2cn1` [GW282974X] was tested. Which “Percent Control” value [5] did it give?
Its value is 83%.

And the “Percent Control” value [6]?
Its value is 90%.

And the “Percent Control” value [7]?
Its value is 90%.

What about the “Percent Control” value [8] of the same compound?
The value was 83%.

What about the “Percent Control” value [9] of the same compound?
Its value is 100%.

What about the “Percent Control” value [10] of the same compound?
Its value is 100%.

And the “Percent Control” value [11]?
Its value is 99%.

And the “Percent Control” value [12]?
The value was 100%.

Which results are given for `NS(=O)(=O)c1ccc(N/N=C2\C(=O)Nc3ccc(Cl)cc32)cc1` [GW280670X]?
Percent Control [5]: 80%; Percent Control [6]: 31%; Percent Control [7]: 100%; Percent Control [8]: 100%; Percent Control [9]: 100%; Percent Control [10]: 100%; Percent Control [11]: 100%; Percent Control [12]: 100%

Which results are given for `COc1ccc2c(-c3ccnc(Nc4cccc(OC(F)(F)F)c4)n3)cnn2n1` [GW810372X]?
Percent Control [5]: 85%; Percent Control [6]: 39%; Percent Control [7]: 69%; Percent Control [8]: 86%; Percent Control [9]: 100%; Percent Control [10]: 100%; Percent Control [11]: 100%; Percent Control [12]: 77%

With `CCn1cc(-c2ccnc3[nH]c(-c4cccc(CN(C)C)c4)cc23)c(-c2ccc(NC(=O)N(C)C)cc2)n1` [GSK1070916] as the compound, how does the Kinases covered [4] read?
The Kinases covered was “AURKB”.

How did the Kinases covered [16] turn out when `CNS(=O)(=O)c1ccc(N(C)C)c(Nc2ncnc3cc(OC)c(OC)cc23)c1` [GSK114] was run?
Its Kinases covered is “ACK1”.

How did the “Percent Control” value [5] turn out when `COc1cc(/C=N/Nc2ncnc3[nH]ncc23)ccc1O` [GW578748X] was run?
The value was 70%.

And the “Percent Control” value [6]?
The value was 3.2%.

What about the “Percent Control” value [7] of the same compound?
Its value is 59%.

What about the “Percent Control” value [8] of the same compound?
Its value is 76%.

What about the “Percent Control” value [9] of the same compound?
Its value is 100%.

What about the “Percent Control” value [10] of the same compound?
The value was 100%.

What about the “Percent Control” value [11] of the same compound?
Its value is 100%.

And the “Percent Control” value [12]?
The value was 69%.

Which results are given for `CCn1c(-c2nonc2N)nc2c(C#CC(C)(C)O)nc(OCCNC)cc21.Cl` [GSK949675]?
Percent Control [5]: 89%; Percent Control [6]: 0%; Percent Control [7]: 100%; Percent Control [8]: 100%; Percent Control [9]: 100%; Percent Control [10]: 94%; Percent Control [11]: 100%; Percent Control [12]: 84%; Kinases covered [17]: AKT1; Kinases covered [18]: AKT2

How did the “Percent Control” value [5] turn out when `CN1CCN(C(=O)c2ccc(NC(=O)Nc3ccc(N(C)c4ccnc(Nc5ccc(CS(C)(=O)=O)cc5)n4)cc3)cc2)CC1.Cl` [GW830263A] was run?
The value was 83%.

And the “Percent Control” value [6]?
The value was 0%.

What about the “Percent Control” value [7] of the same compound?
Its value is 86%.

And the “Percent Control” value [8]?
Its value is 65%.

What about the “Percent Control” value [9] of the same compound?
Its value is 83%.

And the “Percent Control” value [10]?
The value was 100%.

What about the “Percent Control” value [11] of the same compound?
Its value is 100%.

And the “Percent Control” value [12]?
The value was 100%.

Which results are given for `COc1cc(C)c(N(C)C(=O)CN(C)C)cc1Nc1nc(Nc2cccc(F)c2C(N)=O)c2cc[nH]c2n1` [GSK2219385]?
Percent Control [5]: 100%; Percent Control [6]: 51%; Percent Control [7]: 90%; Percent Control [8]: 81%; Percent Control [9]: 97%; Percent Control [10]: 100%; Percent Control [11]: 100%; Percent Control [12]: 56%

For `COc1cccc(-n2ncc3c(N/N=C/c4ccncc4)ncnc32)c1` [GW784752X], which “Percent Control” value [5] is on record?
The value was 90%.

And the “Percent Control” value [6]?
Its value is 21%.

What about the “Percent Control” value [7] of the same compound?
The value was 39%.

What about the “Percent Control” value [8] of the same compound?
The value was 98%.

What about the “Percent Control” value [9] of the same compound?
The value was 100%.

And the “Percent Control” value [10]?
Its value is 100%.

And the “Percent Control” value [11]?
The value was 100%.

And the “Percent Control” value [12]?
The value was 100%.

`C/C(Nc1ccc(S(N)(=O)=O)cc1)=C1/C(=O)Nc2ccccc21` [GW335962X] was tested. Which “Percent Control” value [5] did it give?
The value was 55%.

And the “Percent Control” value [6]?
Its value is 14%.

And the “Percent Control” value [7]?
Its value is 100%.

What about the “Percent Control” value [8] of the same compound?
Its value is 94%.

What about the “Percent Control” value [9] of the same compound?
The value was 100%.

And the “Percent Control” value [10]?
The value was 100%.

What about the “Percent Control” value [11] of the same compound?
Its value is 100%.

And the “Percent Control” value [12]?
Its value is 73%.

For `Cc1cccc(-c2cc(Nc3ccncc3)c3ccccc3n2)n1` [GSK223675], which Kinases covered [1] is on record?
The Kinases covered was “ACVR1B”.

Which “Percent Control” value [5] does the source give for `COc1cc2ncnc(Nc3ccc4c(cnn4Cc4ccccc4)c3)c2cc1OC.Cl` [GW282449A] here?
The value was 89%.

And the “Percent Control” value [6]?
The value was 98%.

What about the “Percent Control” value [7] of the same compound?
The value was 100%.

And the “Percent Control” value [8]?
Its value is 100%.

And the “Percent Control” value [9]?
Its value is 100%.

What about the “Percent Control” value [10] of the same compound?
The value was 100%.

What about the “Percent Control” value [11] of the same compound?
Its value is 100%.

And the “Percent Control” value [12]?
Its value is 100%.

With `CNC(=O)c1c(F)cccc1Nc1nc(Nc2cc3c(cc2OC)CCN3C(=O)CN(C)C)nc2[nH]ccc12` [GSK1838705] as the compound, how does the Kinases covered [19] read?
Its Kinases covered is “ALK”.

How did the “Percent Control” value [5] turn out when `CC1=C(C(=O)Nc2ccc3[nH]ncc3c2)C(c2ccc(Cl)c(Cl)c2)CC(=O)N1` (centres unmarked) [GSK299115A] was run?
The value was 67%.

What about the “Percent Control” value [6] of the same compound?
Its value is 64%.

And the “Percent Control” value [7]?
Its value is 100%.

What about the “Percent Control” value [8] of the same compound?
The value was 100%.

What about the “Percent Control” value [9] of the same compound?
Its value is 100%.

And the “Percent Control” value [10]?
Its value is 100%.

What about the “Percent Control” value [11] of the same compound?
Its value is 100%.

What about the “Percent Control” value [12] of the same compound?
Its value is 100%.

Which results are given for `CN1C(=O)c2ccccc2N(C)c2nc(Nc3cnn(C4CCNCC4)c3)ncc21` [XMD-17-51]?
Kinases covered [15]: ABL1; Kinases covered [13]: AURKA

For `Cc1cc(O)cc(C)c1/C=C/c1cncc(C(N)=O)c1` [GW435821X], which “Percent Control” value [5] is on record?
Its value is 95%.

And the “Percent Control” value [6]?
The value was 84%.

And the “Percent Control” value [7]?
The value was 87%.

What about the “Percent Control” value [8] of the same compound?
Its value is 96%.

And the “Percent Control” value [9]?
Its value is 100%.

What about the “Percent Control” value [10] of the same compound?
Its value is 100%.

And the “Percent Control” value [11]?
Its value is 100%.

What about the “Percent Control” value [12] of the same compound?
The value was 100%.

From article PMC7826789 (International Journal of Molecular Sciences, 2021)
